In ChEMBL document CHEMBL3433997, “St. Jude Leishmania screening dataset” (2016):

Assays:
Assay type in all cases: functional
[1] = target: Solute carrier family 2, facilitated glucose transporter member 1 (Homo sapiens) (UniProt P11166); test: ST_JUDE_LEISH: Cytotoxicity at 2uM final concentration against transgenic Leishmania Mexicana promastigotes LmGLUT1 that are glucose transport deficient and complemented with the human glucose transporter GLUT1. Activity is measured by DNA content using SYBR green in vitro
Sequence of Solute carrier family 2, facilitated glucose transporter member 1 (Homo sapiens) (P11166 whole entry): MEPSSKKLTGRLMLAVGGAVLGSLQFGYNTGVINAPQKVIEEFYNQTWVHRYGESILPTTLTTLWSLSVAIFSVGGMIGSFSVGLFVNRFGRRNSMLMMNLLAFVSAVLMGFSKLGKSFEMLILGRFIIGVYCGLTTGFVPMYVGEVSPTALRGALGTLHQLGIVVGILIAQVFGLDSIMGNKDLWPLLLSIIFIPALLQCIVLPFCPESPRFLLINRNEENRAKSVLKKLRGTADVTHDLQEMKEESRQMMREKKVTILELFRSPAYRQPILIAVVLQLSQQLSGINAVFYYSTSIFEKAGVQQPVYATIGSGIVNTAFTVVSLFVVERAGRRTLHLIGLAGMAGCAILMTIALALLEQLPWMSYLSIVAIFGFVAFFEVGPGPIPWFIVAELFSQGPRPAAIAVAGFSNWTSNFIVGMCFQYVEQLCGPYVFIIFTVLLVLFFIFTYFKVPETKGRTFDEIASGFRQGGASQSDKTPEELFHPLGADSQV

[2] = target: Hexose transporter 1 (Plasmodium falciparum) (UniProt O97467); test: ST_JUDE_LEISH: Cytotoxicity at 2uM final concentration against transgenic Leishmania Mexicana promastigotes LmPfHT that are glucose transport deficient and complemented with the Plasmodium falciparum hexose transporter. Activity is measured by DNA content using SYBR green in vitro
[3] = target: Glucose transporter (Leishmania mexicana) (UniProt O61059); test: ST_JUDE_LEISH: Cytotoxicity at 2uM final concentration against transgenic Leishmania Mexicana promastigotes LmGT2 that are glucose transport deficient and complemented with the L. Mexicana glucose transporter 2. Activity is measured by DNA content using SYBR green in vitro

Structure (SMILES)	inhibition [1]	inhibition [2]	inhibition [3]
O=C(NCCN1CCOCC1)c1ccc(-c2ccc(CNCCCc3ccccc3)cc2)nc1	-1.5%	-3%	-0.47%
COc1ccc(-c2cc(C(=O)N[C@@H](CC3CCCCC3)C(=O)NCCN3CCCCC3)ccc2O)cc1	-0.43%	-0.56%	-0.35%
COc1ccc(-c2ccc(NC(=O)c3cccc(Cl)c3)cc2)cc1CN(C)CCO	1.99%	0.94%	-1.71%
O=C(N/C=N/c1cc([N+](=O)[O-])c(-c2ccncc2)n1-c1ccccc1)c1cccc(O)c1	0.21%	0.41%	0.38%
CCN(CCCN1CCCCC1)c1nc(C)cc(Nc2ccc(Cl)cc2)n1	0.5%	-0.38%	1.1%
CCCCOc1c(CCNCCCCNCCc2cc(OC)c3ccccc3c2OCCCC)cc(OC)c2ccccc12	4.98%	5.5%	2.03%
CC1CNC(c2ccc(NC(=O)c3ccc(C(=O)Nc4ccc(C5=NC(C)CN5)cc4)cc3)cc2)=N1 (stereo unspecified)	8.16%	7.31%	0.91%
CCCCCCN1CCC(NCc2cccc([N+](=O)[O-])c2)CC1	3.72%	5.68%	4.96%
O=C(Nc1ccc(O)c(-c2nc3ccccc3[nH]2)c1)c1ccc([N+](=O)[O-])cc1	-2.13%	-0.21%	1.31%
O=C(Nc1ccc(-c2ccccc2)cc1)Nc1ccc2c(c1)CCNCC2	-2.5%	0.46%	-3.69%
COc1ccc(NC(=O)[C@H](CC(C)C)Nc2cc(C)nc(NCCOc3ccccc3)n2)cc1	1.07%	2.71%	-0.23%
O=C(/C=C/c1ccc(Cl)cc1)NCCCCCN1CCN(C(=O)C=Cc2ccc(Cl)c(Cl)c2)CC1	2.44%	0.82%	-2.29%
O=C(NCCc1ccccc1)N(Cc1cccc(-c2ccc(CNC3CCCC3)cc2)c1)C1CCN(Cc2ccccc2)CC1	13.9%	13.2%	11.2%
CCN1CCN(Cc2ccc(-c3ccc(NS(=O)(=O)c4cccc5cccnc45)cc3)cc2)CC1	20.6%	14%	9.92%
CN(C)CCCn1c(N)c(-c2nc3ccccc3[nH]2)c2nc(C#N)c(C#N)nc21	-1.02%	2.05%	-0.05%
CN(C(=O)c1ccc(Br)cc1)c1ccccc1[N+](=O)[O-]	-1.57%	-1.07%	-2.57%
CC(C)C[C@@H](/C=N/N1CC(=O)NC1=O)NC(=O)[C@H](CC(C)C)NC(=O)c1ccc(OCCN2CCOCC2)cc1	-0.34%	2.99%	1.11%
OCCN1CCN(C2Cc3ccc(F)cc3Sc3ccc(Cl)cc32)CC1 (stereo unspecified)	0.59%	-3.09%	0.59%
C=CCn1c(C)cc(C(=O)COc2ccc(S(=O)(=O)N3CCOCC3)cc2[N+](=O)[O-])c1C	2.97%	0.91%	0.84%
COc1ccc(NC(=O)/C=C/c2ccccc2Cl)cc1OCCN1CCC(N(C)C)CC1	2.23%	1.6%	1.83%
CC(=O)Nc1cccc(CNCc2ccc(-c3cnc(N4CCCC(C)(C)C4)nc3)cc2)c1	-2.79%	3.36%	0.65%
CN1CCC(NCc2cccc(-c3ccc(S(=O)(=O)NCc4ccccc4)c(F)c3)c2)CC1	2.09%	3.75%	4.35%
CC(C)CC(=O)N1CCNC[C@@H]1C(=O)NC1CC1	1.66%	1.41%	-0.37%
O=C(NCc1ccccc1)NC(CCCN1CCC(Oc2cccc(Cl)c2)CC1)c1ccc(Cl)c(Cl)c1 (stereo unspecified)	2.71%	-0.32%	-0.18%

Structure (SMILES)	inhibition [1]	inhibition [2]	inhibition [3]
Cc1cc(NC(=O)NCCN2CCC(NS(=O)(=O)c3ccccc3Cl)C2)c2ccccc2n1 (stereo unspecified)	-2.1%	1.02%	8.99%
O=C(Nc1ccccc1)c1ccc(-c2cc3ccncc3cc2OC2CCNCC2)s1	-3.12%	3.86%	-3.49%
Cc1ccc(-c2noc(COc3ccccc3C(=O)NC3CCCC3)n2)cc1	3.88%	6.24%	6.15%
Cc1cccc2nc(-c3cccc(-c4ccc(CN5CCN(CCO)CC5)cc4)c3)[nH]c12	2.28%	0.97%	-0.97%
c1ccc(CN2CCN(CCCCNc3c4ccccc4nc4ccccc34)CC2)cc1	31.7%	37.9%	19.4%
O=C(Nc1ccnc(N2CC3CC2CN3Cc2cccc(O)c2)c1)c1ccc(F)cc1 (stereo unspecified)	0.07%	-1.27%	1.75%
c1ccc2[nH]c(Nc3ccc(Nc4nc5ccccc5[nH]4)cc3)nc2c1	0.45%	0.37%	0.51%
Cc1cc(CN2CCC(N3CC(c4ccccc4)(c4ccccc4)OC3=O)C2)ccc1O (stereo unspecified)	4.14%	3.7%	8.06%
COc1ccc(CON2C(=N)N=C(N)NC2(C)C)cc1OC	-1.03%	-1.38%	-0.13%
Cc1cccc2nc(-c3ccc(-c4ccc(NC(=O)CN5CCN(C)CC5)cc4)s3)[nH]c12	-0.59%	-1.98%	-1.35%
COc1ccc2ncn(-c3ccc(C(N)=O)c(OCc4ccccc4C(F)(F)F)c3)c2c1	-0.54%	-1.32%	-3.42%
Cc1ccc2nc(C)n(C3CCN(C(=O)Cc4ccc(F)c(F)c4)CC3)c2c1	2.56%	2%	2.78%
COc1cc2nc(NCCn3nc(C)cc3C)nc(NCCc3ccccc3)c2cc1OC	-0.49%	5.15%	1.08%
COc1ccc(CNC2CCN(C)CC2)cc1-c1ccc(S(=O)(=O)NCCc2ccccn2)c(C)c1	4.11%	1.98%	1.53%
COc1ccc(NC(=O)[C@H](Cc2ccccc2)Nc2cc(C)nc(NCCc3cccnc3)n2)cc1	-0.56%	1.12%	1.34%
N=C(N)NN=CC(=O)Nc1ccc(Br)cc1	-1.7%	-4.24%	-1.29%
O=C(NCCCCCN1CCC(c2c[nH]c3ccccc23)CC1)Nc1ccc(I)cc1	11%	5.79%	9.45%
CCN(CC)CCNc1c2ccc(Cl)cc2nc2ccc(OC)nc12	3.46%	3.09%	3.99%
COc1ccc(N2CCc3c(-c4cccc5cnccc45)cc(C)nc32)c(C)c1	-0.79%	0.13%	-0.88%
CC(CN(C)C)C(=O)Nc1ccc(-c2ccc(-c3nc4cc(C(F)(F)F)ccc4[nH]3)cc2)cc1 (stereo unspecified)	12.9%	11.6%	9.66%
Clc1ccc2c(NCCCCCCCCNc3ccnc4cc(Cl)ccc34)ccnc2c1	2.99%	1.53%	1.88%
CN1CCCc2ccc(NC(=O)c3cnc(-c4ccccc4)cn3)cc21	0.24%	0.87%	-0.23%
O=c1[nH]c2c(cc1CNC1CCCCC1)c(-c1cccc(F)c1)nn2-c1ccccc1	1.69%	0.38%	-3.71%
CCN(CC)C(=O)c1cnc(-c2ccccc2)nc1Oc1cccc(Cl)c1	-0.46%	2.57%	3%

Structure (SMILES)	inhibition [1]	inhibition [2]	inhibition [3]
CNC(=O)c1ccccc1Nc1nc(Nc2ccc(N3CCOCC3)cc2)ncc1Cl	77.2%	84.9%	74.6%
Cc1ccc(-n2c(C)cc(C(=O)CN3C(=O)NC(Cc4ccccc4)C3=O)c2C)cc1 (stereo unspecified)	0.81%	-1.87%	0.55%
Cc1ccc(C(=O)Nc2cc(C(F)(F)F)cc(C(F)(F)F)c2)cc1[N+](=O)[O-]	9.19%	12.4%	7.77%
Cc1ccc(Nc2nccc(N(C)c3ccc4c(c3)nc(NC(=O)Cc3ccc(Cl)c(Cl)c3)n4C)n2)cc1S(N)(=O)=O	6.81%	11.6%	5.64%
NC(=O)c1ccc(C(=O)Nc2cccc(-c3csc(-c4nc5ccccc5[nH]4)c3)c2)cc1	9.88%	8.58%	8.06%
NC(=O)c1ccccc1Nc1nc(Nc2cccc(N3CCN(CCO)CC3)c2)ncc1Cl	64%	67.3%	57.8%
CCN1CCC(N(CCCCCCc2ccc(C(F)(F)F)cc2)C(=O)Cn2c(CCc3cccc(F)c3F)cc(=O)c3ccccc32)CC1	5.17%	3.94%	2.53%
CCOC(=O)c1c(C)noc1Nc1ccc(OC)cc1	1.87%	2.32%	2.21%
COc1ccc(NC(=O)[C@H](Cc2ccccc2)Nc2cc(C)nc(NCCN3CCCC3)n2)cc1	11.2%	9.21%	7.49%
CC[C@H](C)CNC(=O)c1cncc(-c2ccc(CNC3CCCC3)cc2)c1	2.12%	1.43%	1.7%
O=C(CC1SC(N2N=C(c3cccs3)CC2c2ccccc2)=NC1=O)Nc1ccccc1F (stereo unspecified)	14.2%	11.5%	3.51%
Cc1cc(N2CCCN(C)CC2)nc(Nc2ccc(Br)cc2)n1	5.39%	-1.23%	1.6%
Cc1nc2c(=O)sc3ccccc3c2n1Cc1ccccc1	0.4%	7.03%	-1.55%
Cn1c(NC2CCN(CC3CCN(C(=O)/C=C/c4ccc(Cl)c(Cl)c4)CC3)CC2)nc2ccccc21	49.9%	13.8%	81.9%
CCC[C@@H]([C@@H](CC1CCCCC1)C(=O)N[C@H](C(=O)Nc1nccs1)[C@H](C)O)N(O)C=O	1.07%	1.35%	2.03%
Clc1ccc2c(NCc3ccccn3)ccnc2c1	9.87%	10.9%	4.77%
COc1ccc2nccc([C@@H](O)CN3CCC(NC(=O)C(c4cc5ccccc5s4)N4CC(C)OC(C)C4)CC3)c2c1 (stereo partly specified)	4.19%	2.81%	3.57%
N#Cc1ccc(-c2ccc(C(=O)NCCCCN3CCC(c4cc(Br)c5c(c4OCC(N)=O)CCCC5)CC3)cc2)cc1	2.88%	1.24%	-0.04%
Oc1c(C(Nc2ccccn2)c2ccco2)cc(Cl)c2cccnc12 (stereo unspecified)	0.55%	1.24%	-1.1%
Cc1cc(NCc2ccccc2)nc2cc(O)ccc12	8.52%	13.2%	7.14%
CCOC(=O)c1c(C)n(-c2ccccc2)c2ccc(OC(=O)c3ccc(S(=O)(=O)N(CC)CC)cc3)cc12	4.6%	5.12%	5.12%
O=C(/C=C/c1ccc(Cl)c(Cl)c1)NCCCCCN1CCC(NC(=O)c2ccc(F)c(F)c2)CC1	3.18%	5.17%	6.18%
COc1ccc(CNCCc2cccs2)cc1-c1cccc(S(=O)(=O)NCCN2CCCC2)c1	2.17%	2.94%	0.9%
Cc1cccc(/C=C/C(=O)NC2CCC(N3CCC(c4ccccc4C)CC3)CC2)c1 (stereo unspecified)	-2.65%	-2.79%	-0.99%
